36 compounds from PubChem BioAssay can be followed below.

The structures appear in SMILES notation.

Test system in one test: not listed separately
The test can be described thus: small-molecule microarray binders of probe aLefty2, primary screen, biochemical, biotinylated probe, 635/667 nm fluorescence (AID 1094).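 Further: score merges spot fluorescence near 667 nm with spot signal-to-noise ratio.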 The conditions noted are these: higher = more signal.
The compound `CC(C)(C)OC(=O)CC[C@]1(C(=O)NCC(O)CO)N=C(c2ccc(OCCCO)cc2)O[C@H]1c1ccccc1N=[N+]=[N-]` (stereo partly drawn) displayed a composite z-score of 0.595.

As for `CCOC(=O)C1=CCC(c2cc3ccccc3[nH]2)N(CCN2CC(C(=O)OCC)=CCC2c2cc3ccccc3[nH]2)C1` (stereo not drawn), the composite z-score came to 0.0094.

Regarding `COCC(=C=CC[C@H](O)c1ccccc1OCCO)C[C@H](O)COCc1ccccc1`, the composite z-score is -0.0113.

As for `CN(C)CCCCNC(=O)[C@H]1C[C@H]2C(=O)N3CCC[C@H]3C(=O)N2[C@H]1c1cccc(OCCO)c1`, the composite z-score amounted to 0.0164.

Compound `COCCCNC(=O)[C@@H]1c2ccccc2C(=O)N(Cc2ccc(OC(F)(F)F)cc2)[C@H]1c1ccc(CO)cc1` gave a composite z-score of -0.0687.

Turning to `COc1ccc(C#Cc2ccc3c(c2)[C@]2(C(=O)N3)[C@H](C(=O)O)[C@H]3C(=O)O[C@H](c4ccccc4)[C@H](c4ccccc4)N3[C@@H]2c2ccccc2OCCO)cc1`, the composite z-score was -0.321.

Regarding `O=C1O[C@H](Cc2ccccc2)[C@@H]2[C@H]3C=CCCC=C3CN2[C@H]1Cc1ccc(O)cc1`, the composite z-score is -0.0591.

In another test the test system is Noggin (protein binding on small-molecule microarray). The test can be described thus: Noggin binders on small-molecule microarray, primary screen, biochemical, 635/667 nm fluorescence (AID 1095).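 Further: score merges 667 nm feature fluorescence with signal to noise over triplicate slides.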 The conditions noted are these: 635 nm fluorescence, higher = more signal.
`C=CCC(OC(C)=O)[C@@H]1[C@@H](N(Cc2cccc3ccccc23)C(=O)c2ccc(-c3ccccc3)cc2)c2cc(OCCCO)ccc2N1C(=O)Cc1ccc2ccccc2c1` (stereo partly drawn) came in with a composite z-score of -0.109.

In turn, `O=C(NC1CC1)[C@@H]1c2ccccc2C(=O)N(Cc2ccc(OC(F)(F)F)cc2)[C@H]1c1ccc(CO)cc1` had a composite z-score of 0.818.

The compound `O=C(NC1CC1)[C@@H]1c2ccccc2C(=O)N(CC23CC4CC(CC(C4)C2)C3)[C@H]1c1ccc(CO)cc1` registered a composite z-score of 1.47.

`CC(=O)NCCCC[C@@H]1NC(=O)[C@H]2C[C@@H](C(=O)NCCCCCCNC(=O)CS)[C@@H](c3cccc(OCCO)c3)N2C1=O` showed a composite z-score of 0.153.

For `O=C1O[C@@H](c2ccccc2)[C@@H](c2ccccc2)N2[C@@H](c3ccc(OCCO)cc3)[C@]3(C(=O)Nc4ccc(C#CC5(O)CCCCCC5)cc43)[C@@H](C(=O)O)[C@H]12`, the composite z-score was 0.674.

Consider `COC(=O)[C@@]1(Cc2ccccc2)[C@H]2c3cc(C(=O)N(C)C)n(Cc4ccc(C(F)(F)F)nc4)c3C[C@H]2CN1C(=O)c1ccccc1`, for which the composite z-score is -0.498.

`CN1C(=O)C2C(C1=O)C1C=C(c3ccc(CO)cc3)C2C(C2CC2)N1C` (stereo not drawn): the composite z-score turned out to be 0.102.

Compound `O=C1C=C(c2ccccc2)C(=O)C2=C1CC([C@H]1Oc3ccccc3S(=O)(=O)N3CCC[C@@H]13)=CC2` came in with a composite z-score of -0.194.

Compound `C=C(COC)C(=O)CC[C@@H](OC(C)=O)c1ccccc1OCCO` yielded a composite z-score of 1.11.

`COCCOC(=O)N1C(=O)[C@@]2(c3cc(C#CCCO)ccc31)[C@H](c1ccccc1OCCO)N1[C@H](c3ccccc3)[C@H](c3ccccc3)OC(=O)[C@H]1[C@@H]2C(N)=O`: the composite z-score worked out at 1.6.

Compound `CCCCCCc1nc(Cc2cc(OC)c(OC)c(OC)c2)cc2c1[Si](C(C)C)(C(C)C)O[C@H]2c1ccccc1` came in with a composite z-score of 0.619.

With `COC(=O)[C@]1(CCC(=O)OC(C)(C)C)N=C(c2ccc(OCCCO)cc2)O[C@@H]1c1ccccc1N=[N+]=[N-]`, the composite z-score came out at 0.677.

As to `C[C@@H]1ON(c2ccc(I)cc2)[C@H](c2cccc(NC(=O)OCC3c4ccccc4-c4ccccc43)c2)[C@H]1C(=O)N1C(=O)OC[C@H]1Cc1ccccc1`, the composite z-score was determined as 0.493.

Compound `CC1CC/C=C\[C@H]2OC34C=CCN(C(C)(C)C)C(=O)[C@H]3N(CCCO)C(=O)[C@@H]4C2C(=O)O1` (stereo partly drawn) returned a composite z-score of -0.556.

For `COc1ccc([Si](C)(C)[C@H]2[C@H](CC(=O)N3Cc4ccccc4C[C@H]3CO)O[C@@]3(C(=O)N(c4ccccc4)c4ccccc43)[C@@H]2C)cc1`, the composite z-score is 1.85.

`CCCNC(=O)[C@@]1(Sc2ccc(C)cc2)CC(=O)N(Cc2ccccc2Cl)[C@@H]1c1ccc(CO)cc1I` yielded a composite z-score of -1.24.

As to `N#Cc1ccc(-c2cccc(=O)o2)cc1`, the composite z-score was 0.671.

In turn, `CCCCC(O)C1C=CC2C(=O)N(c3ccccc3)C(=O)C2N1Nc1ccccc1` (stereo not drawn) came in with a composite z-score of -0.422.

`CC(C)=CCCC=C(C)C(O)C1C=CC2C(=O)N(c3ccccc3)C(=O)C2N1Nc1ccc(C#N)cc1` (stereo not drawn) gave a composite z-score of 0.0542.

Turning to `COCCOC(=O)N1C(=O)[C@@]2(c3cc(C#CC4(O)CCCCCC4)ccc31)[C@H](c1ccc(O)cc1)N1[C@H](c3ccccc3)[C@H](c3ccccc3)OC(=O)[C@H]1[C@@H]2C(=O)N1CCCCCCC1`, the composite z-score is 1.3.

Regarding `COCCOC(=O)N1C(=O)[C@@]2(c3cc(C#Cc4ccc(OC)cc4)ccc31)[C@H](c1ccc(OCCO)cc1)N1[C@H](c3ccccc3)[C@H](c3ccccc3)OC(=O)[C@H]1[C@@H]2C(=O)NC[C@H](O)c1ccccc1`, the composite z-score is 0.729.

As for `O=C(N1CCOCC1)[C@@]1(Cc2ccccc2)COC(c2ccc(OCCCO)cc2)=N1`, the composite z-score is -0.622.

Turning to `COC(=O)c1cccc([C@H]2OC(=CC(=O)OC(C)C)C[C@@H](c3cccc(C(=O)OC)c3)O2)c1`, the composite z-score was 1.22.

In turn, `CN1C(=O)[C@@H]2[C@@H](CC(COc3ccccc3)=C3[C@@H](CCc4ccccc4)OB(O)C[C@@H]32)C1=O` came in with a composite z-score of 0.231.

`C=C(COC)C(=O)CC[C@@H](OC(=O)c1ccccc1-c1ccccc1C(=O)O)c1ccc(OCCO)cc1` displayed a composite z-score of 1.26.

The compound `C=C(CCCC)C(=O)CC[C@H](OC(=O)c1ccccc1-c1ccccc1C(=O)O)c1ccc(OCCO)cc1` had a composite z-score of 1.43.

`C[N+](C)(C)CCCC[C@@H]1NC(=O)[C@H]2C[C@@H](C(=O)NCCCCCNC(=O)CS)[C@@H](c3cccc(OCCO)c3)N2C1=O` showed a composite z-score of 0.378.

In the case of `CC(C)NC(=O)[C@@]1(c2ccc([N+](=O)[O-])cc2)CC(=O)N(CC23CC4CC(CC(C4)C2)C3)[C@@H]1c1ccc(CO)cc1`, the composite z-score stood at 1.57.

In turn, `CC(=O)OCC1C2CC[C@H]3C(OCc4ccc(F)cc4C(F)(F)F)OC[C@]4(C)[C@H]3C2=C(CN4C(=O)OC(C)(C)C)[C@H](C)C1COC(C)=O` (stereo partly drawn) showed a composite z-score of 1.2.

The compound `CC(C)(C)OC(=O)CC[C@]1(C(=O)NCC(O)CO)N=C(c2ccc(OCCCO)cc2)O[C@H]1c1ccccc1N=[N+]=[N-]` (stereo partly drawn) came in with a composite z-score of 0.187.

As to `CCOC(=O)C1=CCC(c2cc3ccccc3[nH]2)N(CCN2CC(C(=O)OCC)=CCC2c2cc3ccccc3[nH]2)C1` (stereo not drawn), the composite z-score worked out at 0.38.

`COCC(=C=CC[C@H](O)c1ccccc1OCCO)C[C@H](O)COCc1ccccc1` gave a composite z-score of 0.513.

Take `CN(C)CCCCNC(=O)[C@H]1C[C@H]2C(=O)N3CCC[C@H]3C(=O)N2[C@H]1c1cccc(OCCO)c1`: the composite z-score stood at 0.866.

Compound `COCCCNC(=O)[C@@H]1c2ccccc2C(=O)N(Cc2ccc(OC(F)(F)F)cc2)[C@H]1c1ccc(CO)cc1` registered a composite z-score of 0.489.

The compound `COc1ccc(C#Cc2ccc3c(c2)[C@]2(C(=O)N3)[C@H](C(=O)O)[C@H]3C(=O)O[C@H](c4ccccc4)[C@H](c4ccccc4)N3[C@@H]2c2ccccc2OCCO)cc1` returned a composite z-score of 0.597.

In turn, `O=C1O[C@H](Cc2ccccc2)[C@@H]2[C@H]3C=CCCC=C3CN2[C@H]1Cc1ccc(O)cc1` returned a composite z-score of -0.0371.
